{"source": "PubChem BioAssay (NCATS)", "note": "Activity calls are given as the source filed them. Calls follow the shape of the full dose curve. % is scaled to controls: 0 for no effect and ±100 for the full control effect; potency is read from the fitted curve at half-maximal effect.", "data": [{"molecular_target": "Guanidinoacetate N-methyltransferase (Homo sapiens) (UniProt Q14353)", "assay": "Confirmatory Screen for Target Class Profiling of Small Molecule Inhibitors of Methyltransferases (AID 1745852)", "conditions": "MTase-Glo luminescence, SAH detection, recombinant enzyme; activity change, negative = inhibition: at 57.3 µM (top of the series) unless noted; series mostly up to 57.3 µM", "values": [{"smiles": "CCCS(=O)(=O)N1CCCC(Cn2c(C)nc3cccnc32)C1", "note": "(stereo not given)", "activity change, negative = inhibition": "2.96%"}, {"smiles": "COc1ccc(-c2nnn3c2nc(N2CCOCC2)c2ccccc23)cc1", "Potency": "19.2 µM (active)"}, {"smiles": "Cc1ccc(NC(=O)N2CCc3c(c4ccccc4n3CC3CC3)C2)cc1", "activity change, negative = inhibition": "14.5%"}, {"smiles": "CC[C@H](C)NC(=O)c1sc(=S)n2c1[nH]c(=O)c1cc(Cl)ccc12", "Potency": "24.1 µM (active)"}, {"smiles": "Cc1cc(NS(=O)(=O)c2ccc3[nH]c(=O)[nH]c3c2)ccc1Br", "activity change, negative = inhibition": "0.289%"}, {"smiles": "CC(C)Cn1c(=O)c2ccccc2n2c(CCC(=O)N3CCN(c4ccccc4F)CC3)nnc12", "activity change, negative = inhibition": "0%"}, {"smiles": "c1ccc(-c2cc3c(cn2)NCCN(Cc2ccccn2)C3)cc1", "activity change, negative = inhibition": "3.72% [at 85.7 µM]"}, {"smiles": "CCN(CC)CCNC(=O)CCc1nnc2n(CCc3ccccc3)c(=O)c3ccccc3n12", "activity change, negative = inhibition": "1.05%"}, {"smiles": "COc1ccc(S(=O)(=O)NC[C@H]2Cn3c(-c4ccc(Cl)cc4)cnc3CO2)cc1", "activity change, negative = inhibition": "-2.1% [at 85.7 µM]"}, {"smiles": "CC1CCN(CCCNC(=O)CCc2nnc3n(Cc4ccc(Cl)cc4)c(=O)c4ccccc4n23)CC1", "activity change, negative = inhibition": "-1.55%"}, {"smiles": "Cc1cccc(N2CCN(C(=O)CCc3nnc4n(CCC(C)C)c(=O)c5ccccc5n34)CC2)c1C", "activity change, negative = inhibition": "0%"}, {"smiles": "CCCC1c2cccn2CCN1C(=O)Nc1ccc(OC)cc1", "note": "(stereo not given)", "activity change, negative = inhibition": "-3.73%"}, {"smiles": "COc1cccc(CN2CCCC3(CNc4ccccc4[S+](=O)([O-])N3)C2)c1", "note": "(stereo not given)", "activity change, negative = inhibition": "-8.51%"}, {"smiles": "COc1ccccc1-c1[nH]nc2ncc(C(=O)N3CCN(Cc4ccccc4)CC3)nc12", "Potency": "35 µM (active)"}, {"smiles": "Cc1cnc(C2CCC2)n1C1CCN(C(=O)CCC2CCCC2)CC1", "activity change, negative = inhibition": "-7.84%"}]}]}
